The nature of test [1]: NCI Yeast Anticancer Drug Screen. Data for the rad50 strain (AID 155).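 Note: 0% = growth of vehicle-only cultures of the same strain.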 To be noted: S. cerevisiae rad50 strain growth inhibition, stronger effect = higher value. The method, boiled down:
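DNA repair mutant yeast, compound exposure, growth read-out; inhibition is taken relative to vehicle.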

The nature of test [2]: NCI Yeast Anticancer Drug Screen. Data for the mec2-1 strain (AID 157). The note with it: S. cerevisiae mec2-1 strain, stronger effect = higher value. The method, boiled down:
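Vehicle-treated cultures served as reference for growth inhibition of compound-exposed mec2-1 yeast.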

A short description of test [3]: NCI Yeast Anticancer Drug Screen. Data for the sgs1 mgt1 strain (AID 161).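 Note: 0% = growth of cultures given vehicle only.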 The note with it: S. cerevisiae sgs1 mgt1 strain, stronger effect = higher value. The method, boiled down: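 Inhibition of yeast growth, normalised to vehicle-treated controls, is reported for a strain bearing genetic alterations in DNA damage repair.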
Test [4] is described as follows: NCI Yeast Anticancer Drug Screen. Data for the cln2 rad14 strain (AID 165).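 Note: 0% = growth equal to vehicle treated cultures.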 The note with it: S. cerevisiae cln2 rad14 strain, stronger effect = higher value. The method, boiled down:
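Each compound was tested on cln2 rad14 yeast. Inhibition of growth was calculated against vehicle-exposed controls.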

Test [5] in a line: NCI Yeast Anticancer Drug Screen. Data for the bub3 strain (AID 167). The note with it: S. cerevisiae bub3 mutant strain, stronger effect = higher value. The method, boiled down:
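In this screen, a yeast mutant lacking normal mitotic checkpoint function is challenged with compound. Relative growth versus vehicle gives the inhibition value.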

Test [6] can be described thus: NCI Yeast Anticancer Drug Screen. Data for the mlh1 rad18 strain (AID 175). The note with it: S. cerevisiae mlh1 rad18 strain growth inhibition, stronger effect = higher value. The method, boiled down: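 Vehicle-treated cultures served as the reference for growth inhibition in a yeast strain carrying DNA damage repair alterations exposed to each compound.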
The mark [7] stands for this setting: at 5.0 µM (retest, dose inferred, filed as 0.5).
Where [8] appears, read: at 50.0 µM (retest, dose inferred, filed as 5.0).

Where “and” joins values, the source holds several entries; their conditions need not be identical. Identical values can stand only once. About 79,000 compounds went through this panel and 15% of them were active in at least one assay; those are over-represented in the sample as a whole. Where a structure was tested more than once in an assay, its records may differ in their call. Calls of active or inactive are those of the source. Cut-off read from the data, not from the text of the source: active = growth inhibition above about 70%; inactive = the rest.

Consider `CN=c1sc2nc(C#N)c(C#N)nc2n1C`, for which the growth inhibition in test [1] (setting [7]) is -15% (inactive); in test [1] (setting [8]), 44% (inactive); in test [1] (at 50.0 µM) it was 85.3% (active); in test [2] (setting [7]), -8% (inactive); in test [2] (setting [8]), 61% (inactive); in test [2] (at 50.0 µM), 40.1% (inactive). The growth inhibition in test [3] (setting [7]) is -23% (inactive); in test [3] (setting [8]) it was 35% (inactive); in test [3] (at 50.0 µM), 75.3% (active); in test [4] (setting [7]), 2% (inactive); in test [4] (setting [8]), 23% (inactive); in test [4] (at 50.0 µM) it was 63.1% (inactive). Moreover, the growth inhibition in test [5] (setting [7]) is -22% (inactive); in test [5] (setting [8]) it was 69% (inactive); in test [5] (at 50.0 µM), 89.8% (active); in test [6] (setting [7]), -8% (inactive); in test [6] (setting [8]), 58% (inactive); in test [6] (at 50.0 µM) it was 81.5% (active).
With `C1=C(c2ccccc2)N(CCc2ccccc2)C(c2ccccc2)=CN1Cc1ccccc1`, the growth inhibition was -7% (inactive) in test [1] (setting [7]); 95% (active) in test [1] (setting [8]); 98.4% (active) in test [1] (at 50.0 µM); 1% (inactive) in test [2] (setting [7]); 97% (active) in test [2] (setting [8]); 98.5% (active) in test [2] (at 50.0 µM). In addition, the growth inhibition in test [3] (setting [7]) was 7% (inactive); in test [3] (setting [8]), 97% (active); in test [3] (at 50.0 µM), 98.6% (active); in test [4] (setting [7]), 2% (inactive); in test [4] (setting [8]) it was 96% (active); in test [4] (at 50.0 µM), 98.5% (active). The growth inhibition in test [5] (setting [7]) was 9% (inactive); in test [5] (setting [8]), 95% (active); in test [5] (at 50.0 µM) it was 98.2% (active); in test [6] (setting [7]), -4% (inactive); in test [6] (setting [8]), 97% (active); in test [6] (at 50.0 µM) it was 98.7% (active).
As for `Fc1cccc(CSC(=S)Nc2ccc(F)c(F)c2)c1`, the growth inhibition in test [1] (setting [7]) was 12% (inactive); in test [1] (setting [8]), 99% (active); in test [1] (at 50.0 µM), 99.6% (active); in test [2] (setting [7]), 13% (inactive); in test [2] (setting [8]), 99% (active); in test [2] (at 50.0 µM), 99.8% (active). Further, the growth inhibition was 10% (inactive) in test [3] (setting [7]); 99% (active) in test [3] (setting [8]); 99.7% (active) in test [3] (at 50.0 µM); -2% (inactive) in test [4] (setting [7]); 91% (active) in test [4] (setting [8]); 99.5% (active) in test [4] (at 50.0 µM). The growth inhibition in test [5] (setting [7]) was -2% (inactive); in test [5] (setting [8]) it was 95% (active); in test [5] (at 50.0 µM), 99.7% (active); in test [6] (setting [7]), 8% (inactive); in test [6] (setting [8]), 99% (active); in test [6] (at 50.0 µM) it was 99.7% (active).
Turning to `Cc1[nH]c2ccccc2c1C1Cc2ccccc2N1` (stereo not drawn), the growth inhibition in test [1] (setting [7]) is 14% (inactive) and 19% (inactive); in test [1] (setting [8]) it was 15% (inactive) and 76% (active); in test [1] (at 50.0 µM), 37.1% (inactive) and 57.5% (inactive); in test [2] (setting [7]), 12% (inactive) and 24% (inactive); in test [2] (setting [8]), 14% (inactive) and 59% (inactive); in test [2] (at 50.0 µM) it was 36.2% (inactive) and 78.5% (active). In addition, the growth inhibition is 16% (inactive) and 25% (inactive) in test [3] (setting [7]); 14% (inactive) and 79% (active) in test [3] (setting [8]); 46.3% (inactive) and 81.3% (active) in test [3] (at 50.0 µM); 10% (inactive) and 16% (inactive) in test [4] (setting [7]); 6% (inactive) and 29% (inactive) in test [4] (setting [8]); 47.4% (inactive) and 67.6% (inactive) in test [4] (at 50.0 µM). In addition, the growth inhibition in test [5] (setting [7]) is 9% (inactive) and 15% (inactive); in test [5] (setting [8]), -12% (inactive) and 76% (active); in test [5] (at 50.0 µM), 30.6% (inactive) and 94.2% (active); in test [6] (setting [7]), 15% (inactive) and 20% (inactive); in test [6] (setting [8]), 37% (inactive) and 52% (inactive); in test [6] (at 50.0 µM), 69.7% (inactive) and 96.2% (active).
Take `CCN(CC)c1ccc(NC(C(=O)c2ccccc2)c2ccccc2)cc1` (stereo not drawn): the growth inhibition in test [1] (setting [7]) was 99% (active) and 2% (inactive); in test [1] (setting [8]), 99% (active) and 46% (inactive); in test [1] (at 50.0 µM), 99.4% (active) and 54.9% (inactive); in test [2] (setting [7]), 97% (active) and 2% (inactive); in test [2] (setting [8]) it was 99% (active) and 30% (inactive); in test [2] (at 50.0 µM) it was 98.9% (active) and 37.1% (inactive). Also, the growth inhibition in test [3] (setting [7]) was 100% (active) and 8% (inactive); in test [3] (setting [8]) it was 100% (active) and 83% (active); in test [3] (at 50.0 µM) it was 99.2% (active) and 81.2% (active); in test [4] (setting [7]) it was 98% (active) and 0% (inactive); in test [4] (setting [8]), 99% (active) and 7% (inactive); in test [4] (at 50.0 µM), 98.7% (active) and 42.6% (inactive). Moreover, the growth inhibition in test [5] (setting [7]) was 100% (active) and 2% (inactive); in test [5] (setting [8]) it was 99% (active) and 44% (inactive); in test [5] (at 50.0 µM), 99.2% (active) and 53.5% (inactive); in test [6] (setting [7]), 99% (active) and 2% (inactive); in test [6] (setting [8]) it was 99% (active) and 46% (inactive); in test [6] (at 50.0 µM), 98.5% (active) and 68.2% (inactive).
Turning to `O=C(O)c1ccc(C(c2ccccc2)c2ccccc2)cc1`, the growth inhibition in test [1] (setting [7]) is -19% (inactive); in test [1] (setting [8]), 100% (active); in test [1] (at 50.0 µM), 97% (active); in test [2] (setting [7]), 10% (inactive); in test [2] (setting [8]), 100% (active); in test [2] (at 50.0 µM), 97.2% (active). Moreover, the growth inhibition in test [3] (setting [7]) is 11% (inactive); in test [3] (setting [8]) it was 99% (active); in test [3] (at 50.0 µM), 98% (active); in test [4] (setting [7]), -11% (inactive); in test [4] (setting [8]), 99% (active); in test [4] (at 50.0 µM), 96.3% (active). Besides, the growth inhibition is -1% (inactive) in test [5] (setting [7]); 99% (active) in test [5] (setting [8]); 98.3% (active) in test [5] (at 50.0 µM); 8% (inactive) in test [6] (setting [7]); 99% (active) in test [6] (setting [8]); 98% (active) in test [6] (at 50.0 µM).

(Values after PubChem BioAssay (NCI).)
